High-throughput results as filed in PubChem.
Most compounds without a hit are left out; they make up all but 2% or so of the library.
NR2F2 inh: NR2F2 transcriptional activity inhibitors, primary screen, cell-based, luciferase reporter, HEK293T, luminescence; HEK293T NGFI-A luciferase reporter; hit rate 0.7% among 370,000; inhibition, % at 8.6 µM; COUP transcription factor 2 (Homo sapiens), P24468;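 active = inhibition above a per-plate cutoff, mean inhibition of test wells between control levels plus 3 SD, cut at about 38% in these data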;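 note: cells cotransfected with COUP-TFII expression vector driving the NGFI-A reporter; 0% = median of COUP-TF2 test wells and 100% = reporter-only cells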
697 NFkB inh: inhibitors of PMA/ionomycin-induced NF-kB reporter, 697 cells, primary screen, B-cell NF-kB inhibitor project, cell-based, luminescence, uHTS; 697 B-cell NF-kB luciferase reporter, 16 h; inhibition, % at 4 µM; hit rate 0.33% among 330,000; AID 435022, 2010; in the data active = inhibition above about 35%
Jurkat NFkB inh: inhibitors of induced NF-kB luciferase reporter, primary screen, TCR NF-kB activation inhibitor project, cell-based, luminescence, uHTS; hit rate 0.53% among 330,000; Jurkat, PMA/ionomycin-induced NF-kB luciferase reporter; inhibition, % at 4 µM; in the data active = inhibition above about 50%
GalR3 antagonist: GalR3 antagonists in HEK293 cells, primary screen, cell-based, fluorescence readout; Galanin receptor type 3 (Homo sapiens), O60755; HEK293 GalR3-CNG cAMP membrane potential fluorescence; galR3 body fused to GalR1 C-terminus; inhibition, % at 3 µM; hit rate 0.44% among 360,000;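 active = inhibition above the screen-wide average plus 3 SD, cut at about 13% in these data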;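 note: forskolin and galanin both at EC90 stimulate the cells; cAMP rise reported by CNG channel membrane potential dye signal; 0% = forskolin plus galanin with DMSO and 100% = forskolin alone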
Target sequence (O60755 1-299 limits assumed): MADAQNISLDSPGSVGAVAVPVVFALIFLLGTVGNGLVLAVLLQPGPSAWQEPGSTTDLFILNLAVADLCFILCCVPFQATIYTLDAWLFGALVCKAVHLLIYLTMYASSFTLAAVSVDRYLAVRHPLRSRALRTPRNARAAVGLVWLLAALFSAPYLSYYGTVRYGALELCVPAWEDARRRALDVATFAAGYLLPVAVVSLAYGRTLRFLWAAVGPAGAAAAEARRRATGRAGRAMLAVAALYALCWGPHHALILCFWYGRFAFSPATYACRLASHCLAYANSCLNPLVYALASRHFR
Gli-Sufu block: Gli-Sufu pathway antagonists, primary screen, luciferase luminescence, Sufu-KO-LIGHT cells, uHTS. AID 588413, 2011. Sufu-KO-LIGHT fibroblasts, Gli luciferase reporter luminescence. inhibition, % at 5 µM. hit rate 0.74% among 340,000;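 active = inhibition above about 55%, limit read from the data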;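 note: 0% = DMSO-treated cells and 100% = wells with medium but no cells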
GalR3 conf: GalR3 antagonist hit confirmation, cell-based, fluorescence, triplicate. shares compounds with GalR3 antagonist. HEK293 GalR3 CNG cAMP biosensor, membrane potential fluorescence; galR3 fused to GalR1 carboxy tail; challenged with forskolin and galanin at EC90. inhibition, % at 3 µM. hit rate 59% among 1,600;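 active = inhibition above the primary screen's cutoff, the mean inhibition of all screened compounds plus 3 SD, cut at about 13% in these data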;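 note: 0% = forskolin plus galanin and 100% = forskolin alone with DMSO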
HEK-CNG parental: nonspecific cAMP agonists in parental HEK-CNG cells, counter-screen for GalR3 antagonist project, cell-based, fluorescence, high throughput; shares compounds with GalR3 antagonist; HEK293-CNG parental cells, cAMP membrane potential fluorescence; normalised: DMSO wells 0%, forskolin wells 100%; activation, % at 3 µM; hit rate 10% among 1,600; AID 652268, 2013; in the data active = activation above about 1.3%
* hit, by the source's call; . = no result shown.

SMILES	NR2F2 inh	697 NFkB inh	Jurkat NFkB inh	GalR3 antagonist	Gli-Sufu block	GalR3 conf	HEK-CNG parental
CC1(C)CC(=O)/C(=C(\O)CCCN2C(=O)c3ccccc3C2=O)C(=NCC(=O)O)C1	-17	-3	-8	15*	-16	1	0
N#C/C(=C\c1ccccc1)C(=O)Nc1nncs1	8	17	0	16*	0	9	0
COc1ccc(C(=O)Oc2cccc(Nc3ncnc4ccccc34)c2)cc1OC	17	-30	18	-3	-17	.	.
CCCCn1c(-c2nonc2NC(=O)c2ccccc2Cl)nc2ccccc21	-4	.	.	19*	1	0	0
COc1ccccc1-n1c(-c2cc(-c3ccc(F)cc3)n[nH]2)n[nH]c1=S	-12	17	19	14*	1	13*	0
Cc1ccc([N+](=O)[O-])cc1S(=O)(=O)N1CCCC1	-18	-23	0	.	-2	0	0
CC(C)(C)NC(=O)COC(=O)c1snc(C(=O)NC2CCCCC2)c1N	67*	-14	12	101*	-4	123*	-1
COc1cc(/C=N\NC(=O)c2ccc(-c3ccccc3)cc2)cc(Br)c1O	-17	12	-1	15*	2	41*	0
COC(=O)/C(=C\c1ccc(O)cc1)c1nc2ccccc2[nH]1	-18	-10	-14	-3	4	.	.
O=C(Nc1ccc(F)cc1)N[C@@H]1C[C@@H]2O[C@H](CO)CC[C@@H]2O[C@@H]1CCc1ccc(C2=CCCC2)cc1	14	.	.	.	.	.	.
NC(=O)c1cccnc1Nc1ccccc1Cl	-2	4	-16	19*	-10	-6	0
CSc1ncccc1C(=O)NCC(c1cccs1)N1CCOCC1 (stereo not given)	-5	-6	-4	16*	-5	-1	0
COc1ccc2[nH]c(=O)c(CNc3ccc(C)cc3C)cc2c1	-5	-9	-5	14*	8	5	0
COc1cc(C2Nc3ccc4ncccc4c3C3=C2C(=O)CCC3)cc(OC)c1O (stereo not given)	-20	-17	4	13*	-16	6	0
O=C(CNC(=O)c1ccc(F)cc1)Nc1ccccc1C(F)(F)F	-16	14	13	14*	7	-3	0
COC(=O)c1cc(-c2cc3ccccc3o2)c(=O)n2c1CCC2	-13	.	.	.	.	.	.
O=C(CCc1ccccc1)N[C@H]1[C@H](OCc2ccccc2)CCC[C@@]12C(=O)N(Cc1ccccc1)c1ccc(-c3cnccn3)cc12	7	.	.	.	.	.	.
COC(=O)[C@]12C[C@H](CC(=O)NCc3ccc(C)o3)C(=O)N(Cc3ccc(Cl)cc3Cl)C1=C[C@H](C1CCCC1)O[C@@H]2C	-12	.	.	.	.	.	.
COc1cc(NC(=O)c2cc(C)on2)cc(C(=O)Nc2cccc(C(F)(F)F)c2)c1	16	23	-13	-5	14	5	0
COc1cc(OC)c2cc[nH]c2c1	-7	-20	-10	18*	40	5	0
COc1ccccc1N1CCN(CCCn2c(=S)[nH]c3ccccc3c2=O)CC1	-15	-8	7	-8	14	.	.
CCCN1C(=O)c2[nH]nc(-c3cc(Cl)c(C)cc3O)c2C1c1ccc(O)c(OC)c1 (stereo not given)	-11	6	-6	20*	12	4	0
c1ccc(Cc2nc3ccccc3[nH]2)cc1	1	4	-12	0	2	.	.
C=CCN1C(=O)[C@@H](CC(=O)N2CCSCC2)[C@]2(C(=O)OC)CCCCC=C12	-32	.	.	.	.	.	.
CC(CCN1CCC(C(O)(c2ccccc2)c2ccccc2)CC1)Oc1ccc(F)cc1 (stereo not given)	10	.	.	.	.	.	.
SMILES	NR2F2 inh	697 NFkB inh	Jurkat NFkB inh	GalR3 antagonist	Gli-Sufu block	GalR3 conf	HEK-CNG parental
Cc1nc2sc(C#N)c(N)c2c2c1CCCC2	-7	-4	-10	27*	5	34*	0
C=CC[C@@H](Cc1ccc(F)cc1)C(=O)OC[C@H]1CCCN1C(=O)[C@H](CC=C)CC(=O)NCCO	10	-5	-12	14*	6	4	0
O=C(OCC#CCSc1nnc(-c2cccc3ccccc23)o1)c1ccc(OC(F)(F)F)cc1	-10	.	.	.	.	.	.
COC(=O)CNC(=O)CN1c2cccc3cccc(c23)S1(=O)=O	-12	-7	-7	13*	6	0	0
COc1ccccc1NC(=O)Cc1nc(CCl)cs1	4	6	-16	14*	0	12	0
CCOC(=O)c1[nH]c2ccc(OC)cc2c1NS(=O)(=O)c1ccc(Cl)s1	-16	-19	-3	103*	4	92*	0
Cc1cc(C)nc(N2C(=O)CC(C(=O)O)NC2=NCCc2c[nH]c3ccccc23)n1 (stereo not given)	-5	14	12	14*	-5	1	0
COCc1cn(-c2cccc(-c3noc4c3C(=O)N(CC(=O)N3CCOCC3)CC4)c2)nn1	13	.	.	.	.	.	.
CSc1nnc([C@@H]2CCCN2C(=O)OC(C)(C)C)o1	6	17	2	1	-2	.	.
COc1ccc(S(=O)(=O)NCc2ccccn2)cc1NC(=O)c1ccc(Cl)cc1	-9	-39	25	-4	1	.	.
O=C(NCc1ccccc1)C1=C[C@@H](C2CC2)C[C@@H](OCc2ccc(CO)cc2)O1	10	11	16	5	30	.	.
Cc1cc(NC(=O)COC(=O)C(Cc2ccccc2)NC(=O)c2ccco2)no1 (stereo not given)	12	-2	-7	13*	-5	14*	0
COc1ccc(C(=O)OCCCN(C)C2CN(Cc3cn(Cc4ccccc4F)nn3)S(=O)(=O)C2)cc1OC (stereo not given)	-13	.	.	.	.	.	.
C[C@@H]1COc2cccc(F)c2S(=O)(=O)N1C	-33	.	.	.	.	.	.
O=C(Nc1ccc(F)cc1)OCCCN1C(=O)CCC12CCCCC2	-4	.	.	.	.	.	.
COc1ccc(-c2cc(C(=O)NN=Cc3cccn3C)[nH]n2)cc1	-7	.	.	.	.	.	.
O=C1CSc2ccc(C(=O)N3CCCC(C(=O)N4CCOCC4)C3)cc2N1 (stereo not given)	2	.	.	.	.	.	.
